Experimental data as given in PubChem BioAssay (NCI).
Where “and” joins values, the source holds several entries; their conditions need not be identical. Equal values may be shown once. This is part of a sample that, as a whole, favours compounds with a hit. Of some 83,000 tested, about 20% had one in any assay.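 Method: cells in 96-well plates; compound added at one concentration; 48 h incubation; percent growth measured; values under 10 scored active.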 Calls of active or inactive are those of the source.

Each molecule was assayed on MDA-MB-468 breast (assay: NCI-60 one-dose screen, 48 h (100 = growth as untreated, 0 = no growth, -100 = all killed)). Conditions: 10 µM unless noted.

How did the growth turn out when `O=C1CCC23OC(C(O)c4ccccc4N12)C1C(Br)=NOC13` (stereo not given) was run?
The growth was 115% (inactive).

Which growth does the source give for `Oc1cc(O)c2c(c1)O[C@H](c1ccc(O)c(O)c1)[C@@H](O)C2` here?
The growth was 115% (inactive).

With `COc1cc(-c2nn(-c3cccc(NC(=O)CCN4CCN(Cc5ccccc5)CC4)c3)cc2-c2ccncc2)ccc1Cl` as the molecule, how does the growth read?
The growth was 1.17% (active).

Which growth does the source give for `Cc1ccc(-c2nc3ccc(Cl)cn3c2NC2CCCCC2)o1` here?
The growth was 78.2% (inactive).

For `CCCCn1c(=O)c(-c2cc(-c3ccc(Cl)cc3)nc(-c3ccc(Cl)cc3)c2)cc2cc(Cl)ccc21`, which growth is on record?
The growth was 108% (inactive).

For `Cn1cc(-c2[nH]c3cc(NC(=O)[C@H](N)C4CCCCC4)cc4c3c2C=NNC4=O)cn1`, which growth is on record?
The growth was -83.3% (active).

For `CCOP(=O)(O)OP(=O)(O)OCC`, which growth is on record?
Its growth is 107% (inactive).

With `CCN(CC)CCn1c(=N)n(CC(O)c2ccc(Cl)c(Cl)c2)c2ccccc21` (stereo not given) as the molecule, how does the growth read?
The growth was 21% (inactive).

`Nc1n[nH]c2cccc(C#Cc3cccc(C(=O)Nc4cc(C(F)(F)F)cc(C(F)(F)F)c4)c3)c12` was tested. Which growth did it give?
Its growth is 87.5% (inactive).

For `NC1=C(c2nn[nH]n2)C(c2ccccc2Cl)c2ccc3ccccc3c2O1` (stereo not given), which growth is on record?
The growth was 55.3% (inactive).

How did the growth turn out when `Clc1ccc2sc(-c3ccccc3)nc2c1` was run?
Its growth is 68.9% (inactive).

With `COc1ccccc1-c1ccc2c(N)c(C(=O)c3ccc4c(c3)OCO4)sc2n1` as the molecule, how does the growth read?
The growth was 55.1% (inactive).

How did the growth turn out when `Cc1nc(Nc2nc3ccccc3o2)nc(-c2cccc([N+](=O)[O-])c2)c1C(=O)Nc1ccc(F)c(Cl)c1` was run?
Its growth is -2.01% (active).

For `COc1ccc(C(=O)C(CN(C)C)c2ccccc2)cc1` (stereo not given), which growth is on record?
The growth was -58.5% (active).

Which growth does the source give for `CN1CCN(Cc2ccc(NC(=O)c3cncc(C#Cc4cnc(N)c5ccc(F)cc45)c3)cc2C(F)(F)F)CC1` here?
The growth was -34.4% (active).

For `COc1ccc(/C=C/C(=O)CCC(=O)O)cc1OC`, which growth is on record?
Its growth is 113% (inactive).

With `N#CC[C@H](C1CCCC1)n1cc(-c2ncnc3[nH]ccc23)cn1` as the molecule, how does the growth read?
The growth was 71.3% (inactive).

How did the growth turn out when `COC(=O)[C@@H](NC(=O)[C@@H](OC)[C@@H]1Cc2cc3cc(OC4CC(OC5CC(O)C(O)C(C)O5)C(O)C(C)O4)c(C)c(O)c3c(O)c2C(=O)[C@H]1OC1CC(OC2CC(OC3CC(C)(O)C(O)C(C)O3)C(O)C(C)O2)C(O)C(C)O1)C(C)C` (stereo not given in full) was run?
The growth was -3.89% (active).

`COc1ccc(/C(C)=C(\c2ccc(Cl)cc2)c2ccc(OCCN3CCCC3)cc2)cc1` was tested. Which growth did it give?
The growth was 57.8% (inactive).

For `Cc1nc2ccccc2c(=O)n1-c1cccc(OCc2cn(-c3cccc(O)c3)nn2)c1`, which growth is on record?
The growth was 87.7% (inactive).

For `CCCCn1c(-c2ccc(C(=O)O/N=C(\N)c3ccc4c(c3)OCO4)cc2)nc(-c2ccccc2)c1-c1ccccc1`, which growth is on record?
Its growth is 73.8% (inactive).

How did the growth turn out when `CC1=C(/C=C/C(C)=C/C=C/C(C)=C/C(=O)Nc2ccc(O)cc2)C(C)(C)CCC1` was run?
Its growth is 30.1% (inactive).

How did the growth turn out when `O=C(CN1CCN(c2ccccc2)CC1)N1CCN(c2nnc(-c3ccc(Cl)cc3)c(-c3ccc(Cl)cc3)n2)CC1` was run?
Its growth is 78.7% (inactive).

`Cc1cc(N2CCCCC2)nc(NCc2cc(Nc3ccnc4cc(Cl)ccc34)ccc2F)n1` was tested. Which growth did it give?
Its growth is -60.3% (active).

How did the growth turn out when `CC12OC(CC(O)C1O)n1c3ccccc3c3c4c(c5c6ccccc6n2c5c31)C(=O)N(CCN1CCCC1)C4=O` (stereo not given) was run?
Its growth is 3.48% (active).

With `CC(CN1CCN(CCOCCO)CC1)CN1c2ccccc2Sc2ccc(Cl)cc21` (stereo not given) as the molecule, how does the growth read?
Its growth is 40.9% (inactive).

Which growth does the source give for `Cc1ccc(/C=C/CC(=O)Nc2ccc(C(=O)Nc3ccc(F)cc3N)nc2)cn1` here?
The growth was 4.55% (active).

With `Cc1ccc(S(=O)(=O)N2CCCN(c3nc(-c4ccccc4)nc4nc(-c5ccccc5)oc34)CC2)cc1` as the molecule, how does the growth read?
The growth was 109% (inactive).

With `O=C(N/N=C/c1ccccc1O)c1ccccc1` as the molecule, how does the growth read?
Its growth is 12.1% (inactive).

With `CCCCCC(C)c1ccc(O)c(C)c1` (stereo not given) as the molecule, how does the growth read?
The growth was 101% (inactive).

For `CCCCCCNc1cc(C)nc2ccc(OC)cc12`, which growth is on record?
The growth was -10.9% (active).

`NCCNC(=O)c1cccc(COc2ccccc2NC(=O)c2cc(Cl)c(Cl)[nH]2)c1` was tested. Which growth did it give?
Its growth is 96% (inactive).

How did the growth turn out when `COc1cc(Nc2nc3ccccc3nc2NS(=O)(=O)c2ccc(NC(=O)c3ccc(C)c(OC)c3)cc2)cc(OC)c1` was run?
The growth was 72.6% (inactive) and -30.3% (active).

For `CCN1C[C@@H](C)n2c(c(O)c3c(=O)n(Cc4ccc(F)c(Cl)c4)nc(C(=O)NC)c32)C1=O`, which growth is on record?
Its growth is 45% (inactive).

Which growth does the source give for `Cc1ccc(C2CC(c3ccc(Nc4ccnc5cc(Cl)ccc45)cc3)=NN2C=O)cc1` (stereo not given) here?
The growth was 33% (inactive).

`Nc1cc(N)nc(SCC(=O)O)n1` was tested. Which growth did it give?
The growth was 108% (inactive).

Which growth does the source give for `O=C1c2cccc3cc([N+](=O)[O-])cc(c23)C(=O)N1CCN1CCCC1` here?
Its growth is -53.4% (active).

Which growth does the source give for `CCOC(=O)CC(=O)c1c(C)cc(C)cc1C` here?
The growth was 98.6% (inactive).

With `CCCCCCCC/C=C\CCCCCCCCOc1ccc(CC(=O)NCC[N+](C)(C)C)cc1` as the molecule, how does the growth read?
The growth was 60.1% (inactive).

`S=C(Cc1ccc2c(c1)CCCC2)N1CCOCC1` was tested. Which growth did it give?
The growth was 105% (inactive).
